In experiment [1] the target is Glutathione peroxidase 1 (Homo sapiens) (UniProt P07203). The experiment in a line: Primary qHTS Assay for Inhibitors of Recombinant Selenoprotein Glutathione Peroxidase 1 (GPX1) (AID 1845191). Also: nearly all actives have a fitted effect of over 65% in size. Summed up:
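GPX1 10 nM, GR 100 nM, GSH 1 mM, NADPH 0.5 mM, CHP 0.5 mM (final). 30-min cpd preincubation, RT. Ex340/Em450 read t=0, t=15 min.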
For orientation: qHTS replaces the single test concentration by a dilution series.

For experiment [2], the target named is Phospholipid hydroperoxide glutathione peroxidase GPX4 (Homo sapiens) (UniProt P36969). Briefly: Primary qHTS Assay for Inhibitors of Recombinant Selenoprotein Glutathione Peroxidase 4 (GPX4) (AID 1845192). Also: nearly all actives have a fitted effect of over 65% in size. An outline of the steps: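 qHTS, GR-coupled: GPX4 200 nM + cpd 30 min RT → GSH 1 mM, NADPH 0.5 mM, GR 100 nM → CHP 0.5 mM start; fluor 340/450 at t0 and t15 min; no-enzyme wells as control.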

Experiment [3] can be described thus: Primary fluorescence-based thiol-reactive (MSTI) qHTS assay for identification of artifact compounds. (AID 1845221). Also: nearly all actives have a fitted effect of over 65% in size. Also: potency is read from the fitted curve at half-maximal effect. Summed up: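 Compounds were incubated 1 h at room temperature in the dark with the MSTI probe (4 uM) in PBS pH 7.4, 2% DMSO. Signals were normalized between Acetyl-MSTI and MSTI.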
The test system of experiment [4] is Nanoluciferase (engineered Oplophorus gracilirostris luciferase). The experiment in a line: Primary Nanoluciferase (NLuc) qHTS assay for identification of artifact compounds. (AID 1845222).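 Also: NLuc secreted into diluted conditioned medium of S16 cells; series mostly up to about 54 µM.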 Summed up: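 Using secreted nanoluciferase in S16 culture medium (0.22 um filtered, 1:55 dilution), compounds were preincubated 15 min at RT. Signal was generated with Nano-Glo reagent (1:100) over 5 min.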

Experiment [5] in a line: Primary redox qHTS assay for identification of artifact compounds. (AID 1845223). Summed up:
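Redox-cycling detection via DTT (250 uM final) oxidation coupled to Amplex Red (25 uM)/HRP (250 mU/mL) in HBSS. 15 min preincubation plus 30 min after DTT, room temperature. Ex/Em 525/598 nm; 4-parameter Hill fit against DMSO and 10 uM DA3003.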

Experiment [6] has as its target Luciferin 4-monooxygenase (Photinus pyralis) (UniProt P08659). The experiment in a line: Primary firefly luciferase (FLuc) qHTS assay for identification of artifact compounds. (AID 1845220). Also: nearly all actives have a fitted effect of over 60% in size. An outline of the steps: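 In this counter-screen for luciferase artifacts, test compounds met substrate (10 uM each luciferin and ATP) before 10 nM enzyme started the reaction. Light output was measured 5 min later.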

Records with an inconclusive call do not appear. Calls of active or inactive are those of the source. Calls follow the shape of the dose curve; as a rule, active = well fitted curve in the direction sought with a large enough effect; inconclusive = small, poorly fitted or top-dose-only effect, or another doubt; inactive = no such curve, though single readings can be large; an effect the other way counts as inactive or inconclusive. *1 amine or outer side, *2 acyl side, *3 side chain or, on linkers, in order; H or OH if unused. Where a SMILES comes first, the peptide text is derived from it. [ ]: non-standard residue; d: D form. X13 = O=C(C(CC(O)CO)O[*:1])[*:2]; NMeV = CN[CH](C(=O)O)C(C)C; NMeA = CN[CH](C)C(=O)O; βAla = NCCC(=O)O

Glutathione peroxidase 1 (Homo sapiens), sequence (P07203 whole entry, looked up): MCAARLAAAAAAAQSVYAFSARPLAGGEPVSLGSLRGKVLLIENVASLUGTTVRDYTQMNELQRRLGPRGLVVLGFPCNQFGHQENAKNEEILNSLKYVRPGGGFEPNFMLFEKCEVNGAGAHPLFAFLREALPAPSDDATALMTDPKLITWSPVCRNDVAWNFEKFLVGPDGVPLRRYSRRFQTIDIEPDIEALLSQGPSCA
Phospholipid hydroperoxide glutathione peroxidase GPX4 (Homo sapiens), sequence (P36969 whole entry, looked up): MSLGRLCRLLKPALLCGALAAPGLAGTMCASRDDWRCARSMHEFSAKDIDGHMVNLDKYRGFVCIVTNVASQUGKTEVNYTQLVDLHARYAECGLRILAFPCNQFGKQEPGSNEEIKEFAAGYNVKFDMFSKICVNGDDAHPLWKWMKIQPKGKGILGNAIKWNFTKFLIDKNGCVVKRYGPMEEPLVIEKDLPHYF

`N#Cc1cccc(-c2nc(-c3cccnc3)no2)c1`: the Potency entry in experiment [1], in experiment [2], in experiment [3], in experiment [4] and in experiment [5] was “inactive” each time.
Consider `COc1ccc2[nH]c(S(=O)Cc3ncc(C)c(OC)c3C)nc2c1` (stereo not drawn), for which the Potency entry in experiment [1], in experiment [6], in experiment [4] and in experiment [5] was “inactive” throughout. Besides, in experiment [3], the Potency was 11900 nM (active).
On to `C[C@@H](NC(=O)c1cc(C(=O)N[C@@H](Cc2ccccc2)[C@H](O)CNC2CC2)cc(N(C)S(C)(=O)=O)c1)c1ccccc1`, for which the Potency result in experiment [1], in experiment [2], in experiment [3], in experiment [4] and in experiment [5] was “inactive” in each case.
For `CS(=O)(=O)c1ccccc1N1CCN(c2nc3c(c(=O)[nH]2)CSCC3)CC1`, the Potency result in experiment [1], in experiment [2], in experiment [4] and in experiment [5] was “inactive” throughout.
Take `O=C(O)CCc1ccc(NCc2cccc3c2CCCN3CCOc2ccccc2)cc1F`: the Potency result in experiment [1], in experiment [2], in experiment [4] and in experiment [5] was “inactive” throughout. For the same molecule, the Potency in experiment [3] was 1500 nM (active).
Consider `O=C(/C=C/c1ccccc1)OC[C@H]1O[C@@H](OC(=O)c2cc(O)c(O)c(O)c2)[C@H](O)[C@@H](O)[C@@H]1O`, for which the Potency entry in experiment [1], in experiment [2] and in experiment [5] was “inactive” each time. In experiment [3], the Potency is 327 nM (active).
Take `CC(C)=CCC[C@@](C)(O)[C@H]1CC[C@]2(C)[C@@H]1[C@H](O)CC1[C@@]3(C)CC[C@H](O[C@@H]4O[C@H](CO)[C@@H](O)[C@H](O)[C@H]4O[C@@H]4O[C@H](CO)[C@@H](O)[C@H](O)[C@H]4O)C(C)(C)[C@@H]3CC[C@]12C` (stereo partly drawn): the Potency entry in experiment [1], in experiment [2], in experiment [4] and in experiment [5] was “inactive” throughout.
For `COc1c2ccoc2nc2c(OC)c(O[C@@H]3O[C@@H](C)[C@H](O)[C@@H](O[C@@H]4O[C@H](CO)[C@@H](O)[C@H](O)[C@H]4O)[C@H]3OC(C)=O)ccc12`, the Potency result in experiment [1], in experiment [6], in experiment [3] and in experiment [4] was “inactive” in each case.
Regarding `COc1ccc(C(=O)NCc2cc(C(C)C)no2)cc1OC1CCN(C)CC1`, the Potency result in experiment [1], in experiment [2], in experiment [3], in experiment [4] and in experiment [5] was “inactive” each time.
Regarding `O=C(NCCN1CCCC1)c1cc(-c2ccc(CN3CCOCC3)cc2)nc2ccc(F)cc12`, the Potency result in experiment [1], in experiment [6], in experiment [3], in experiment [4] and in experiment [5] was “inactive” throughout.
On to `C=C(C)C(O)COc1ccc(CC(=O)O)cc1` (stereo not drawn), for which the Potency result in experiment [1], in experiment [2], in experiment [4] and in experiment [5] was “inactive” throughout.
As for `CCC(C)C1NC(=O)C2CCCN2C(=O)C(CC(O)CO)OC(=O)CCNC(=O)C(C)N(C)C(=O)C(C(C)C)N(C)C1=O` (stereo not drawn) (cyclo([X13]PI[NMeV][NMeA][βAla]); configuration not given here), the Potency result in experiment [1], in experiment [2], in experiment [3], in experiment [4] and in experiment [5] was “inactive” throughout.
With `CC1=CC(=O)CC(C)(C)C1CCC(C)O[C@@H]1O[C@H](CO)[C@@H](O)[C@H](O)[C@H]1O` (stereo partly drawn), the Potency entry in experiment [1], in experiment [2] and in experiment [5] was “inactive” throughout. The Potency in experiment [3] is 9270 nM (active).
As to `C=C[C@H]1[C@H](O[C@@H]2O[C@H](CO)[C@@H](O)[C@H](O)[C@H]2O)OC=C(C(=O)OC)[C@H]1CC=O`, the Potency entry in experiment [1], in experiment [2], in experiment [4] and in experiment [5] was “inactive” in each case.
For the molecule `CCC(C)/C=C(C)/C=C/C1=CC2=C(Cl)C(=O)C(C)(OC(C)=O)C(=O)C2=CN1C(CCCN=C(N)N)C(=O)O` (stereo not drawn), the Potency entry in experiment [1], in experiment [6], in experiment [4] and in experiment [5] was “inactive” in each case. In addition, in experiment [3], the Potency was 1030 nM (active).
In the case of `COc1cc(/C=C/C(=O)OC[C@H]2O[C@@H](OC3OC=C(C(=O)O)C4C(O)CC(C)(O)C34)[C@H](O)[C@@H](O)[C@@H]2O)cc(OC)c1O` (stereo partly drawn), the Potency result in experiment [1], in experiment [2], in experiment [4] and in experiment [5] was “inactive” each time.
`CCOC(=O)CSc1nc2c(sc3ccccc32)c(=O)n1CCCN1CCCC1`: the Potency entry in experiment [1], in experiment [6], in experiment [3] and in experiment [5] was “inactive” each time.
Regarding `COc1ccc(-c2ccn(CC[C@](C)(C(=O)NO)S(C)(=O)=O)c(=O)c2)c(F)c1`, the Potency result in experiment [1], in experiment [2], in experiment [4] and in experiment [5] was “inactive” in each case.
For `CC1CC=C2C1CC1(O)C(=O)CC2(C)C1(C)CO` (stereo not drawn), the Potency result in experiment [1], in experiment [2] and in experiment [4] was “inactive” in each case.
On to `CCC(C)/C=C(C)/C=C/C1=CC2=C(Cl)C(=O)C(C)(OC(C)=O)C(=O)C2=CN1CCCCC(N)C(=O)O` (stereo not drawn), for which the Potency entry in experiment [1], in experiment [6] and in experiment [4] was “inactive” in each case. The Potency in experiment [3] was 653 nM (active).
Regarding `CC(=O)O[C@H]1[C@H](OC(=O)C(C)C)[C@]2(C)OC3(CC[C@]2(C)[C@H]2CCC[C@]4(CO4)[C@]12C)COC(=O)C3` (stereo partly drawn), the Potency result in experiment [1], in experiment [2], in experiment [4] and in experiment [5] was “inactive” each time.
In the case of `COC(=O)C1=COC(OC2OC(CO)C(O)C(O)C2O)C2C(C)C(OC(C)=O)C(OC(=O)c3ccccc3)C12` (stereo not drawn), the Potency entry in experiment [1], in experiment [2], in experiment [4] and in experiment [5] was “inactive” each time.
As to `Cn1nccc1-c1ccccc1Oc1ccc(S(=O)(=O)Nc2nccs2)cc1C#N`, the Potency entry in experiment [1], in experiment [2], in experiment [3] and in experiment [5] was “inactive” each time.
As for `CC(O)CCc1ccc(O[C@@H]2O[C@H](CO)[C@@H](O)[C@H](O)[C@H]2O)cc1` (stereo partly drawn), the Potency result in experiment [1], in experiment [2], in experiment [4] and in experiment [5] was “inactive” each time.
For `C[C@H]1[C@H](C)C[C@@H](C(=O)O)C2CC[C@]3(C)C(=CC[C@@H]4[C@@]5(C)CC[C@H](O)C(C)(C)[C@@H]5CC[C@]43C)[C@@H]21` (stereo partly drawn), the Potency result in experiment [1], in experiment [2], in experiment [3], in experiment [4] and in experiment [5] was “inactive” throughout.
For `COc1cncc(C#Cc2ccccn2)c1`, the Potency entry in experiment [1], in experiment [2], in experiment [3], in experiment [4] and in experiment [5] was “inactive” throughout.

These data come from PubChem BioAssay (NCATS).
